In ChEMBL document CHEMBL3988442, “University of Dundee, Small-Polar-MMV Screening Library” (2021):
In all, about 48,000 compounds went through this assay and about 13,000 (27%) showed an effect of 50% or more. The list shows a part of the results.

The compounds below were run on Wolbachia pipientis (assay: Anti-Wolbachia Cell-Based Screen). Settings: 5 µM.
Format: functional
Design: scale not given: in the data most compounds retested in dose-response had high values
For `CCC(CO)N(Cc1cccs1)C(=O)CNS(=O)(=O)c1cccs1` (configuration not stated), the “Percent Effect” value was 5.395%. For `CC(C)CN(Cc1ccc(O)c(C(=O)O)c1)Cc1ccccn1`, the “Percent Effect” value was -5.995%. In the case of `CC(=O)CSc1nc2c(cnn2CCO)c(=O)[nH]1`, the “Percent Effect” value is reported as 136.9%. `CC(C)(C)CN(CCC#N)C(=O)Nc1cccc(N2CCNC2=O)c1` was tested, and the “Percent Effect” value was 7.726%. For `CN(C)C(=O)c1c[nH]nc1C1CCN(S(=O)(=O)c2cccc(Cl)c2)CC1`, the “Percent Effect” value was 103%. `COc1ccc(-c2n[nH]cc2CN(C)Cc2nnc(C)o2)c(F)c1` was tested, and the “Percent Effect” value was 5.542%. `CCN(C)S(=O)(=O)NCC1(c2cccc(Br)c2)CC1` was tested, and the “Percent Effect” value was 0.1722%. `NC(=O)c1cn[nH]c1C1CCCN1C(=O)COc1ccccc1` (configuration not stated) was tested, and the “Percent Effect” value was 125.9%. For `O=S(=O)(Nc1cnc(N2CCOCC2)nc1)c1cccc(F)c1`, the “Percent Effect” value was -8.595%. For `CCn1cc2c(n1)C(COCC1CC1)CN(C(=O)c1cc(C)on1)C2` (configuration not stated), the “Percent Effect” value was -20.07%. `COCCN1CCO[C@@H]2CN(Cc3ccc(C)o3)C[C@@H]2C1.O=C(O)C(F)(F)F.O=C(O)C(F)(F)F` was tested, and the “Percent Effect” value was 4.147%. In the case of `COCCN1C[C@@H](C)[C@@]2(COCCN(C(=O)c3cnc(C)cn3)C2)C1.O=C(O)C(F)(F)F`, the “Percent Effect” value is reported as -26.1%. `NCC1Cc2cc(-c3cncc(C(=O)N4CCCCC4)n3)cc(F)c2O1` (configuration not stated) was tested, and the “Percent Effect” value was -1.954%. In the case of `CCOC(=O)NC(CNC(=O)c1cccc(C)n1)CC(C)C` (configuration not stated), the “Percent Effect” value is reported as -0.9976%. In the case of `Fc1cccc(N2CCCC3(C2)CN(c2ncccn2)CCO3)c1.O=C(O)C(F)(F)F.O=C(O)C(F)(F)F` (configuration not stated), the “Percent Effect” value is reported as -1.466%. For `CN1CCCC(Cc2cncc(C(=O)NCC3CC3)c2)C1` (configuration not stated), the “Percent Effect” value was -7.268%. With `Cc1ccc(-c2ccnc(N[C@H]3COC[C@@H]3N3CCCCC3)n2)c(C)n1` the “Percent Effect” value was 10.8%. With `CCc1cc(O)nc(C2CCCN2C(=O)COC)n1` (configuration not stated) the “Percent Effect” value was 126%. With `Cc1ccc(CN2CCC3(CC2)C(=O)N(CCO)CCN3C)o1.O=C(O)C(F)(F)F.O=C(O)C(F)(F)F` the “Percent Effect” value was 5.189%. In the case of `CC(Cc1cccc(F)c1)C(=O)NS(=O)(=O)c1cnn(C)c1` (configuration not stated), the “Percent Effect” value is reported as -18.57%. `COCc1nc(CNC(=O)c2cc(C)c(C)[nH]c2=O)no1` was tested, and the “Percent Effect” value was -2.692%. For `Cc1cc(-c2cnn(CCNC(=O)c3cccnc3)c2C2CC2)on1.Cl`, the “Percent Effect” value was -6.458%. With `Cc1ccc(Oc2c(F)cccc2OC[C@@H](N)CC(C)C)cc1` the “Percent Effect” value was 105.2%. For `COC[C@]1(O)CCN(C(=O)c2cccc(CN(C)C)c2)CC1(C)C`, the “Percent Effect” value was 2.502%. `CCOc1ccccc1N1CCN(c2nnc(C)o2)CC1` was tested, and the “Percent Effect” value was 100.3%. In the case of `CC(C)N(Cc1cnn(C)c1)C(=O)c1ccnc(N(C)C)c1`, the “Percent Effect” value is reported as 14.77%. For `CC1=C(c2ccc(C(C)C)cc2)S(=O)(=O)N=C1N1CCc2ccccc21`, the “Percent Effect” value was 127.3%. For `O=C(NC(Cc1ccsc1)c1nccs1)C1CCOCC1` (configuration not stated), the “Percent Effect” value was -7.907%. With `O=C(O)C(F)(F)F.O=C(c1nc2c(o1)CN(CC1CCC1)C2)N1CCCC1` the “Percent Effect” value was 1.201%. For `Cc1ccc2nc(N3CCN(CC(=O)NC(C)C)CC3)cc(C)c2c1`, the “Percent Effect” value was 5.586%. In the case of `Cc1cccc(C)c1CNC1(CCO)CCOCC1`, the “Percent Effect” value is reported as 0.8259%. With `COc1cccc2c1OCC(CNC(=O)CCCN1CCOCC1)C2` (configuration not stated) the “Percent Effect” value was 2.111%. `Cc1cnc(C(=O)N2CCN(C(=O)CC(C)C)[C@@H]3CS(=O)(=O)C[C@@H]32)cn1` was tested, and the “Percent Effect” value was -11.52%. With `Cc1cc(C(F)(F)F)nc(CCNC(C)Cn2ccnc2)n1` (configuration not stated) the “Percent Effect” value was 111.3%. `O=c1cc(N2CCNCC2)cnn1CCc1ccc(F)cc1` was tested, and the “Percent Effect” value was -7.094%. With `O=C(NC1CC1)c1cn(C2CCN(c3cc(C4CC4)ncn3)CC2)nn1` the “Percent Effect” value was -15.81%. For `Cc1ccc(CN2C[C@@H]3[C@@H](C(=O)N4CCCC4)CCS(=O)(=O)[C@@H]3C2)cc1.O=C(O)C(F)(F)F`, the “Percent Effect” value was -5.739%. `O=C(NC1CC(F)(F)C1)[C@]12COC[C@H]1CN(Cc1ccccc1)C2.O=C(O)C(F)(F)F` was tested, and the “Percent Effect” value was -29.2%. With `Cc1ccc(N2Cc3cnn(C)c3C(COCC3CC3)C2)nn1.O=C(O)C(F)(F)F.O=C(O)C(F)(F)F` (configuration not stated) the “Percent Effect” value was 105.5%. In the case of `O=C(O)c1cccc(CC2CCN(c3cnccn3)CC2)c1`, the “Percent Effect” value is reported as -21.8%. In the case of `CCOC(=O)c1coc(N2CCN(C(=O)c3cccc(OC)c3)CC2)n1`, the “Percent Effect” value is reported as -22.87%. With `O=S(=O)(NCCNc1ccc(-n2cccc2)nn1)c1ccccc1` the “Percent Effect” value was -5.245%. With `N#CCSCC(=O)NCC1CCCCC1` the “Percent Effect” value was 102.7%. For `CCc1ccc(OCC(O)CN2CCN(CCO)CC2)cc1.Cl.Cl` (configuration not stated), the “Percent Effect” value was 85.64%. `Cc1csc(C2CCCCN2C(=O)CN(C)C2CC2)n1` (configuration not stated) was tested, and the “Percent Effect” value was 3.375%. For `Cn1cnc2c1C(COCc1cccnc1)N(Cc1ccccc1)CC2` (configuration not stated), the “Percent Effect” value was 2.197%. In the case of `Cc1cc(CNc2ccc3nc(C4CC4)sc3c2)no1`, the “Percent Effect” value is reported as -18.62%. `N#Cc1ccc(N2CCN(c3cnccn3)CC2)cc1C(F)(F)F` was tested, and the “Percent Effect” value was -11.21%. For `CC(C)(C)c1coc([C@@H]2COCCN2CC2CC2)n1`, the “Percent Effect” value was -8.42%. With `Cc1cnn(CC2CN(Cc3csc(C(C)C)n3)CCO2)c1` (configuration not stated) the “Percent Effect” value was 144.1%. In the case of `Cn1ccnc1CN1C[C@@H](CN2CCCCC2)[C@@H](CO)C1`, the “Percent Effect” value is reported as -0.1943%. With `CCOc1ccc(NC(=O)N(CCC#N)Cc2ccccn2)cc1F` the “Percent Effect” value was -26.47%. For `CCn1cnnc1CNC(=O)N1CCN(Cc2ccco2)CC1`, the “Percent Effect” value was 145.2%. With `Cc1ncsc1CNC(=O)N(Cc1ccccc1)CC(C)(C)O` the “Percent Effect” value was -10.76%. With `COc1cc(OC)cc(C2NC(=O)CN2Cc2ccc(Br)cc2)c1` (configuration not stated) the “Percent Effect” value was 85.78%. With `CN1CCO[C@H]2CN(S(=O)(=O)c3ccc(C#N)cc3)C[C@H]21.O=C(O)C(F)(F)F` the “Percent Effect” value was -17.08%. `COCC1CC2(CCN(C(N)=O)CC2)CN1Cc1csc(C)n1.O=C(O)C(F)(F)F` (configuration not stated) was tested, and the “Percent Effect” value was -7.067%. In the case of `CCn1c(SC)nnc1C1CCN(C(=O)N2CCCC2)CC1`, the “Percent Effect” value is reported as 139.7%. In the case of `COc1ccc(-c2noc([C@@H](C)NS(=O)(=O)CC(C)C)c2C(=O)O)cc1`, the “Percent Effect” value is reported as -11.95%. `O=C(N[C@@H]1CN(Cc2cccc(F)c2)C[C@H]1O)c1cscn1` was tested, and the “Percent Effect” value was 114.1%. With `CS(=O)(=O)NCCNc1ncnc2cccc(F)c12` the “Percent Effect” value was 8.452%. In the case of `CCc1cnc(CN(C)C(=O)NC2CCN(CC3CC3)C2)s1` (configuration not stated), the “Percent Effect” value is reported as -7.872%. In the case of `COCCNC(=O)NCc1cc(-c2cccs2)n(C2CCCC2)n1`, the “Percent Effect” value is reported as 108.7%. With `Cc1cccc(C(=O)N2CC[C@@H]3[C@H]2CCC(=O)N3c2ccccc2)n1.O=C(O)C(F)(F)F` the “Percent Effect” value was -24.35%. In the case of `O=C(O)C(F)(F)F.O=C([C@@H]1COC[C@H]2CN(c3ccncn3)C[C@H]21)N1CCCCO1`, the “Percent Effect” value is reported as -6.047%. `Cc1nn(C)c(Cl)c1CNCc1cccnc1N1CCCCC1.Cl` was tested, and the “Percent Effect” value was 128.1%. `Cc1ccc(F)c2c1N(C(=O)c1cn(CC(=O)N(C)C)nn1)CCC2` was tested, and the “Percent Effect” value was 115.7%. For `Cc1ccc(Cn2cc(C)c(N)n2)cc1`, the “Percent Effect” value was 101.5%. `Cc1cccc(OCCC(=O)N2CCCN(CC(N)=O)CC2)c1C` was tested, and the “Percent Effect” value was -3.511%. With `Cc1c(C(=O)N(C)CC(C)O)sc2nc(C(F)(F)F)ccc12` (configuration not stated) the “Percent Effect” value was 9.483%. For `Cc1noc(C)c1C(=O)N1CCCN(Cc2cscn2)CC1`, the “Percent Effect” value was 110.4%. In the case of `c1nc2n(n1)CC(NCc1nc(-c3ccsc3)no1)CC2` (configuration not stated), the “Percent Effect” value is reported as -6.7%. `CCCNC(=O)c1ccc2c(c1)C(=O)N(CC(C)C)C2=O` was tested, and the “Percent Effect” value was 12.13%. For `COc1ccc(NC(=O)CCC2CCCN(Cc3ncon3)C2)cc1Cl` (configuration not stated), the “Percent Effect” value was 9.109%. For `O=C(Cn1cc(Cl)cn1)NCCN1CCC(O)(c2ccc(F)cc2)CC1`, the “Percent Effect” value was 66.04%. For `CCCn1cc(C(=O)NC(CC(=O)O)c2ccco2)c(C)n1` (configuration not stated), the “Percent Effect” value was -1.122%. `Cn1nccc1C1CCN(CC(O)c2cccc(F)c2)CC1` (configuration not stated) was tested, and the “Percent Effect” value was -0.7122%. In the case of `Cc1ccc(C(C(=O)NCCN2CCC(CO)CC2)N(C)C)cc1` (configuration not stated), the “Percent Effect” value is reported as 0.4619%. With `CC(C)Nc1nc2c(cc1C(=O)NCC1CC1)CCN(S(C)(=O)=O)CC2.O=C(O)C(F)(F)F` the “Percent Effect” value was 8.623%. `CC(C)N(C)CCNC(=O)NCc1ccccc1-n1cccn1` was tested, and the “Percent Effect” value was -1.809%. For `Cc1ccc(S(=O)(=O)N2CCCC(c3n[nH]cc3C(=O)N(C)C)C2)cc1` (configuration not stated), the “Percent Effect” value was 125.7%. For `COC(=O)c1cc(NC(=O)CCc2cscn2)ccc1C`, the “Percent Effect” value was -13.27%. With `CCN(Cc1ccncc1)c1cc(C2CCCNC2)nc(C)n1` (configuration not stated) the “Percent Effect” value was 103.1%. With `CC(C)c1noc(C(C)N2CCN(Cc3nc4ccccc4[nH]3)CC2)n1` (configuration not stated) the “Percent Effect” value was -18.96%. `CC(CNC(=O)c1ccc(F)cc1Cl)N1CCCC1` (configuration not stated) was tested, and the “Percent Effect” value was 2.022%. For `Cn1nc(C(=O)N2CCSCC2)cc1NC(=O)c1ccco1`, the “Percent Effect” value was 98.85%. In the case of `CCCN1CCN(S(=O)(=O)c2ncn(C)c2Cl)CC1`, the “Percent Effect” value is reported as 1.683%. With `Cn1cccc1C(=O)N1C[C@H](OCC2CCOCC2)[C@H]2COC[C@H]21` the “Percent Effect” value was -0.3996%. In the case of `O=S(=O)(c1cccc(Cl)c1)N1CCCC(Cn2cncn2)C1` (configuration not stated), the “Percent Effect” value is reported as -2.672%. In the case of `CCc1cnc(CNC(=O)NCCc2ccc(O)cc2)s1`, the “Percent Effect” value is reported as 101.6%. For `CNC(=O)C1CCN(C(=O)CCn2cccn2)CC1`, the “Percent Effect” value was -8.925%. `Cc1cc(C)n(CCCN(C)C(=O)C2COc3ccccc3C2)n1` (configuration not stated) was tested, and the “Percent Effect” value was -47.38%. With `CS(=O)(=O)N[C@@H]1CN(Cc2ccccc2)C[C@@H]2CCCO[C@@H]21` the “Percent Effect” value was -3.887%. For `O=C(CN1CCN(CCO)CC1)NCc1ccc(Cl)s1`, the “Percent Effect” value was -5.807%. In the case of `CCS(=O)(=O)N1CCC(Nc2c(F)cc(C#N)cc2F)CC1`, the “Percent Effect” value is reported as 12.27%. For `CCSc1ccc(C(C)NC(=O)CNS(C)(=O)=O)cc1` (configuration not stated), the “Percent Effect” value was 4.212%. `c1cnc(N2CCC(C3CCN(CCCn4cccn4)C3)CC2)nc1` (configuration not stated) was tested, and the “Percent Effect” value was 5.409%. `CC(C)(C)c1nc(CN2CCC(N3CCCCC3)CC2)no1` was tested, and the “Percent Effect” value was 3.179%. `O=C1CC(c2cccnc2)c2c(c(C(=O)O)cn2-c2ccccc2)N1` (configuration not stated) was tested, and the “Percent Effect” value was 6.777%. In the case of `Cc1nnc(N2C[C@H](OCCCn3cccn3)[C@H]3OCCC[C@H]32)s1`, the “Percent Effect” value is reported as 1.098%. `CC(C#N)CSc1ccccc1NCC(=O)NCc1cccs1` (configuration not stated) was tested, and the “Percent Effect” value was -12.24%. `CCS(=O)(=O)N1CCc2c(nc(C3CCCN3)nc2NC)C1.Cl` (configuration not stated) was tested, and the “Percent Effect” value was 89.89%.
